# KB-V1 cytotox – kills drug-selected multidrug resistant KB-V1 cells; KB-V1 MDR cells viability, CellTiter-Glo, 72 h; AID 1347076; 400,000 tested, 3.4% active; Potency, µM (doses to about 46.1 µM), actives largely listed as cytotoxic; note: % is set by controls: 0 for no effect and ±100 for the full control effect; nearly all actives have a fitted effect of over 60% in size
#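 In this primary screen, KB-V1 cells overexpressing P-gp are incubated with library compounds (lowest to highest concentration) for 72 h at 37 degrees C before a luminescent ATP viability read.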
# HT1080-NT tox – kills 2HG-producing HT-1080-NT fibrosarcoma cells; HT-1080-NT fibrosarcoma viability, CellTiter-Glo ATP luminescence, 48 h; Potency, µM (series often up to 46.1 µM), for inactives: at the top dose activity, negative = less viability, most hits filed as cytotoxic; 360,000 tested, 1.6% active; AID 686970;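 note: NT is the 2HG producing partner of a matched IDH1 knockdown line; 0% = DMSO-treated cells and -100% = media-only wells without cells; nearly all actives have a fitted effect of over 55% in size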
#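 Viability of the 2HG-overproducing fibrosarcoma line after 48 hours of compound exposure at 37 degrees C was determined by luminescence with CellTiter-Glo, and concentration-effect curves were then fitted and categorized.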
# HT1080 IDH1KD tx – HT-1080 IDH1 knockdown cell toxicity (counter line). Potency, µM (titrated, usually from 46.1 µM), for inactives: at the top dose activity, negative = toxicity, most hits filed as cytotoxic. HT-1080 IDH1 knockdown viability, ATP luminescence, 48 h. 360,000 tested, 2% active;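 note: 0% = DMSO wells and -100% = cell-free medium wells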
#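 After a 2 h attachment period, IDH1KD HT-1080 cells took pin-transferred compound for 48 h at 37 °C; ATP-based luminescence after 10 min room-temperature reagent incubation reported viability.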
# MCF10A rereplic – inducers of DNA re-replication in MCF 10A breast cells | MCF 10A DNA re-replication, Hoechst nuclear intensity, 48 h | Potency, µM (highest dose often 46.1 µM), inactives show at the top dose activity, positive = re-replication, actives largely listed as activators | 350,000 tested, 2.9% active | AID 624296; note: % of control where 0% means no effect; nearly all actives have a fitted effect of over 50% in size
# KB-3-1 cytotox – KB-3-1 parental cell cytotoxicity. KB-3-1 viability, CellTiter-Glo ATP luminescence, 72 h. 400,000 tested, 1.4% active. Potency, µM (top dose mostly 46.1 µM), actives largely listed as cytotoxic; note: % is set by controls: 0 for no effect and ±100 for the full control effect; nearly all actives have a fitted effect of over 60% in size
#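 Here the drug-naive KB-3-1 line serves as comparator for MDR sub-line selectivity; cells received compound titrations, 72 h at 37 °C, then CellTiter-Glo readout.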
# SW480 rereplic – DNA re-replication induction in SW480 cells; 340,000 tested, 1.8% active; SW480 DNA re-replication, Hoechst DNA content imaging, 48 h; Potency, µM (top dose mostly 46.1 µM), for inactives: top-dose re-replication activation, usual class: activators; note: % of control where 0% means no effect; nearly all actives have a fitted effect of over 55% in size
#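 Cells (250 per well) received 23 nL compound or DMSO by pin tool and were kept 48 hr at 37 C, 5% CO2. Nuclei were then stained with Hoechst for 40 min and scanned for DNA content.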
# Active calls of the source: *; i = inactive; ? = inconclusive; / = no result given; [ ] = dose if it differs, or a comment. Sampled rows, rich in hits. Any-hit rate of the full collection: about 7.9%. Calls come from the whole dose curve; as a rule, active = well fitted curve in the direction sought with a large enough effect; inconclusive = small, poorly fitted or top-dose-only effect, or another doubt; inactive = no such curve, though single readings can be large; an effect the other way counts as inactive or inconclusive. Potency is the fitted concentration of half-maximal effect.
SMILES,KB-V1 cytotox,HT1080-NT tox,HT1080 IDH1KD tx,MCF10A rereplic,KB-3-1 cytotox,SW480 rereplic
Cc1ccccc1-n1nnnc1SC(C)C(=O)NC1CCCc2ccccc21 (configuration not stated),3.66µM*,-0.4%,1.4%,-2.6%,i,?
Cc1cc(NC(=O)CCCn2c(C)c3cnn(-c4ccccc4)c(=O)c3c2C)ccc1Br,i,/,/,/,i,/
O=[N+]([O-])c1ccc(O)c(/C=N/Nc2nn[nH]n2)c1,i,-1.3%,-8.0%,?,i,-11.0%
CC(C)=CCC/C(C)=C/C(N)=O,i,14.9%,1.3%,-0.8%,i,-5.4%
CC1CCCCN1C(=O)c1cnn2c1NC(=C1CC1)C=C2C(F)F (configuration not stated),/,6.6%,1.4%,/,/,/
C=C1CCC2C(C)(C)[C@H](O)CC[C@@]2(C)[C@@H]1COc1cc(=O)oc2ccccc12 (some centres not stated),i,?,?,?,i,-2.9%
CCOc1ccccc1N1CCN(C(=O)c2cc(S(=O)(=O)N3CCCCC3)ccc2C)CC1,i,-6.6%,-4.4%,10.7%,i,-3.4%
Cc1ccc(Cc2c(-c3ccc(C#N)cc3)nc3ccc(Cl)cn23)cc1,i,15.1%,4.2%,/,i,/
COc1cc2c(cc1OC)CN(C(=O)c1ccc3nc[nH]c3c1)CC2,i,10.3µM*,11.6µM*,8.2µM*,?,5.8µM*
COc1ccc(-c2cc(C(F)F)nc(-n3nc(C)cc3C)n2)cc1,23.1µM*,-0.4%,-9.8%,14.7%,i,-5.8%
COc1ccc(CNCCC(c2ccc(OC(C)C)cc2)c2ccccc2OC)cc1OC (configuration not stated),?,14.6µM*,18.4µM*,23.0%,?,?
N=c1ccn(Cc2ccc(Cl)cc2Cl)cc1,i,?,-10.2%[9.24 µM],6.8%,6.51µM*,-3.4%
COc1ccc([N+](=O)[O-])cc1NC(=O)C(C)NNC(=O)c1cccc([N+](=O)[O-])c1 (configuration not stated),18.4µM*,-10.3%,-17.4%,10.6%,i,-4.3%
O=C(Nc1c(F)c(F)c(F)c(F)c1F)NC1CCCCC1,16.4µM*,-22.0%,-0.2%,2.0%,i,3.8%
Cc1cccc(NC(=O)c2ccc([N+](=O)[O-])s2)n1,i,?,?,11.0%,i,-0.8%
COc1ccc(-c2cnn3c(N)c(S(=O)(=O)C(C)(C)C)cnc23)cc1,14.6µM*,-27.6%,?,15.4%,i,?
CCn1c2ccccc2c2cc(CNCc3ccc(OC)cc3OC)ccc21,i,-16.0%,?,7.31µM*,i,?
CCOCCCNC(=O)C1CCCN(Cc2nc(-c3ccc(CC)cc3)oc2C)C1 (configuration not stated),i,/,/,/,i,/
Cc1cc(C)c2oc(-c3cc(NC(=O)Cc4ccccc4)ccc3Cl)nc2c1,i,/,/,/,i,/
COc1ccc(Nc2nc(-c3ccc(C)cc3)nc3ccccc23)c(OC)c1,i,/,/,/,i,/
Cc1cc(OCCCN2CCC(C(O)(c3ccccc3)c3ccccc3)CC2)ccc1Br,20.6µM*,16.4µM*,?,/,?,/
CCOc1ccc(S(=O)(=O)NCC(c2ccc3c(c2)OCO3)N2CCN(C)CC2)cc1 (configuration not stated),i,-9.9%,-16.7%,9.3%,i,6.51µM*
CCCC[C@H](CC)CN1CN(C[C@@H](CC)CCCC)CC(C)(N)C1,/,/,/,-0.9%[20.6 µM],/,3.3%[20.6 µM]
COc1ccc(/C=C2/S/C(=N/S(=O)(=O)Cc3ccccc3)NC2=O)cc1OC,i,1.2%,-8.8%,21.1%,i,-1.5%
CC(C(=O)Nc1ccc(Cl)cc1)c1ncc(C(F)(F)F)cc1Cl (configuration not stated),25.9µM*,-18.5%,-24.3%,?,i,?
SMILES,KB-V1 cytotox,HT1080-NT tox,HT1080 IDH1KD tx,MCF10A rereplic,KB-3-1 cytotox,SW480 rereplic
COc1cc(C(=O)NCC(c2cccs2)N(C)C)cc(Cl)c1OC(C)C (configuration not stated),7.31µM*,-7.1%,-17.6%,?,i,?
Cc1ccccc1CN1CCc2nc(N3CCN(c4ncccn4)CC3)ncc2C1,i,/,/,/,i,/
c1ccc(-n2nnnc2Oc2cccc3cccnc23)cc1,?,7.94µM*,?,6.4%,i,-3.9%
COc1cc(NC(=O)CN2c3ccccc3S(=O)(=O)c3ccccc32)cc(OC)c1,i,/,/,/,i,/
Cc1ccc(-c2csc(/C(C#N)=C(\O)CCl)n2)cc1,i,-20.8%,-13.0%,16.4µM*,i,6.1%
CCOc1ccc(NC(=O)CSC2=Nc3ccccc3C3=NC(Cc4ccccc4)C(=O)N23)cc1 (configuration not stated),i,/,/,/,i,/
O=C(NCCc1ccccc1)c1cnn(-c2ccc(F)cc2)c1-n1cccc1,?,/,/,/,i,/
O=C(O)c1cccc(NC(=O)c2cc3cc(Br)cc(Br)c3oc2=O)c1,i,/,/,/,i,/
CNC(=O)C(C)c1ncc(C(F)(F)F)cc1Cl (configuration not stated),i,10.2%,-9.2%,-0.1%,i,-0.6%
COC(=O)[C@]12CCCCC=C1N(Cc1cccc3ccccc13)C(=O)[C@H](CC(=O)NCc1cccc3ccccc13)C2,i,-14.0%,-15.5%,/,i,/
CCC(C)NC(=O)c1ccccc1NC(=O)C1CCN(S(=O)(=O)Cc2ccccc2)CC1 (configuration not stated),i,/,/,/,i,/
CC(=O)c1ccc(S(=O)(=O)N2CCN(c3nc(-c4ccccc4)nc4ccccc34)CC2)cc1,i,/,/,/,?,/
COc1ccc(OC)c2c(C)ccnc12,i,/,/,/,i,/
Cc1nnsc1C(=O)N/N=C/c1ccc2ccccc2c1O,i,4.11µM*,3.66µM*,?,i,?
CCCCc1ccc(NC(=S)Nc2ccc(Cl)c(S(=O)(=O)N(C)C)c2)cc1,23.1µM*,?,20.6µM*,?,?,8.1%
O=S(=O)(c1ccc(NC(=S)N/N=C/c2c3ccccc3cc3ccccc23)cc1)N1CCOCC1,?,?,?,?,3.66µM*,13µM*
CC(=O)N(C(C)=O)c1c(C#N)c(C)n(-c2ccccc2)c1C(=O)c1ccccc1,?,-27.4%,-22.3%,6.51µM*,i,?
